Source: PubChem BioAssay (National Center for Advancing Translational Sciences (NCATS))
HT1080-NT tox – qHTS for induction of synthetic lethality in tumor cells producing 2HG: qHTS for the HT-1080-NT fibrosarcoma cell line. HT-1080-NT fibrosarcoma viability, CellTiter-Glo ATP luminescence, 48 h. Potency, µM (highest dose often 46.1 µM), inactives show top-dose activity, negative = less viability, actives largely listed as cytotoxic. actives 1.6% (n = 360,000);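 note: NT is the 2HG producing partner of a matched IDH1 knockdown line; 0% = DMSO-treated cells and -100% = media-only wells without cells; nearly all actives have a fitted effect of over 55% in size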
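Viability by CellTiter-Glo luminescence after 48 h compound exposure at 37C of HT-1080-NT cells (750/well, RPMI, 5% FBS). % activity scaled between DMSO wells and medium-only wells, then curve-fitted and categorized by curve class.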
DT40 TDP1 no CPT – qHTS for Inhibitors of human tyrosyl-DNA phosphodiesterase 1 (TDP1): qHTS in cells in absence of CPT; actives 15% (n = 420,000); Potency, µM (series often up to 46.2 µM), for inactives: at the highest dose activity change, negative = growth inhibition, hits mostly inhibitors; DT40 Tdp1-/- hTDP1 cells, no CPT, ATP luminescence, 48 h; note: nearly all actives have a fitted effect of over 55% in size
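DT40 Tdp1-/-;hTDP1 cells, no CPT (DMSO vehicle only), 400 cells/well; compounds pin-transferred; ≥48 hr, 37 °C; CellTiter-Glo 30 min RT dark, luminescence read.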
DT40 TDP1 CPT – qHTS for Inhibitors of human tyrosyl-DNA phosphodiesterase 1 (TDP1): qHTS in cells in presence of CPT. chicken DT40 Tdp1-/-;hTDP1 cells + 20 nM CPT, ATP luminescence, 48 h. Potency, µM (highest dose often 46.2 µM), without a hit: top-dose activity change, negative = growth inhibition, most hits filed as inhibitors. actives 12% (n = 420,000); note: nearly all actives have a fitted effect of over 55% in size
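Cell growth measured by CellTiter-Glo luminescence after a minimum 48 h, 37 C compound exposure with 20 nM CPT in Tdp1-knockout DT40 cells stably expressing hTDP1, seeded 400/well; qHTS titration format.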
KB-V1 MDR tox – qHTS assay for MDR1-selective chemotherapeutics: Primary screen using the drug-selected MDR subline cells KB-V1; KB-V1 MDR cells viability, CellTiter-Glo, 72 h; Potency, µM (doses to about 46.1 µM), most hits filed as cytotoxic; actives 3.4% (n = 400,000); AID 1347076, 2019; note: nearly all actives have a fitted effect of over 60% in size
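Drug-selected KB-V1 cells, grown in DMEM lacking phenol red with 10% FBS, receive compound titrations; after three days at 37 degrees C, surviving cell ATP is quantified by CellTiter-Glo luminescence and responses normalized and curve-fitted.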
KB-3-1 cytotox – qHTS assay for MDR1-selective chemotherapeutics: Primary screen using the parental adenocarcinoma cell KB-3-1; AID 1347075, 2019; KB-3-1 viability, CellTiter-Glo ATP luminescence, 72 h; Potency, µM (highest dose often 46.1 µM), usual class: cytotoxic; actives 1.4% (n = 400,000); note: nearly all actives have a fitted effect of over 60% in size
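72 h, 37 °C compound treatment of KB-3-1 parental cells; CellTiter-Glo added, 10 min, luminescence read. Data corrected against DMSO-only plates and normalized before curve fitting.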
HT1080 IDH1KD tx – qHTS for induction of synthetic lethality in tumor cells producing 2HG: qHTS for the HT-1080-IDH1KD cell line; Potency, µM (highest dose often 46.1 µM), without a hit: at the highest dose activity, negative = toxicity, hits mostly cytotoxic; HT-1080 IDH1 knockdown viability, ATP luminescence, 48 h; actives 2% (n = 360,000);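 note: 0% = DMSO wells and -100% = cell-free medium wells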
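HT-1080-IDH1KD cells (IDH1 knocked down), 750/well in RPMI with 5% FBS, treated with compound 48 h at 37 degrees C. Viability by CellTiter-Glo luminescence, normalised to DMSO and no-cell wells; concentration-response curves classed.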
Starred values were filed as active, the others as inactive; i = inactive; u = inconclusive; x = no result given. This is a sample that favours compounds with a hit; in the whole collection about 19% have one here. Calls come from the whole dose curve; as a rule, active = well fitted curve in the direction sought with a large enough effect; inconclusive = small, poorly fitted or top-dose-only effect, or another doubt; inactive = no such curve, though single readings can be large; an effect the other way counts as inactive or inconclusive. Unless noted, % is set by controls: 0 for no effect and ±100 for the full control effect; potency is the fitted concentration of half-maximal effect.

SMILES	HT1080-NT tox	DT40 TDP1 no CPT	DT40 TDP1 CPT	KB-V1 MDR tox	KB-3-1 cytotox	HT1080 IDH1KD tx
CCCOc1ccc(-c2c(C(=O)N/N=C/C3CCCCC3)nnn2-c2nonc2N)cc1	2%	12µM*	26µM*	i	i	0%
CN1CCc2c(sc3nc(SCC(=O)NCc4ccco4)n(-c4ccccc4)c(=O)c23)C1	-13%	u	u	i	i	-1%
COC(=O)c1ccc(CSc2nnc3c(n2)[nH]c2ccccc23)cc1	16%	-13%	-10%	i	i	6%
c1ccc2c(c1)nc(NCc1ccc3c(c1)OCO3)n2CCN1CCOCC1	-7%	-7%	-14%	i	i	0%
O=C1CNC(=S)N1CCc1ccc(O)c(O)c1	21%	u	u	i	i	-8%
CC1CCCCN1C(=O)COC(=O)C1CCN(S(=O)(=O)c2ccc3c(c2)OCCO3)CC1 (stereo not drawn)	-7%	-2%	-20%	i	i	-4%
CC1=C(C(=O)OCc2ccccc2)C(c2ccc(C)cc2)NC(=O)N1 (stereo not drawn)	-5%	u	-9%	i	i	-3%
Cc1ccc2c(c1)C1CC(C)(O2)N(c2cccc(C(=O)N3CCN(c4ccccn4)CC3)c2)C(=O)N1 (stereo not drawn)	-10%	u	u	i	i	-3%
CC1(C(=O)NS(=O)(=O)c2ccc(F)cc2F)CCN1C(=O)CC(c1ccccc1)c1ccccc1 (stereo not drawn)	-14%	u	u	i	i	5%
CCCCNc1c(-c2cccc(-c3cc(C(C)=O)cs3)c2)nc2cc(C)ccn12	u	u	u	i	u	-53%
CN(C)Cc1c(O)c(Cl)cc2c3c(c(=O)oc12)CCCC3	0%	15µM*	u	i	i	1%
Cc1cccc(NS(=O)(=O)c2ccc3c(c2)[C@H]2C=CC[C@H]2[C@@H](c2ccc(F)cc2)N3)c1	x	10µM*	10µM*	i	i	x
CCCCNC(=O)CN(Cc1ccco1)S(=O)(=O)c1ccc(C(C)=O)cc1	-3%	u	-29%	i	i	-2%
CCSc1ccc([C@@H]2[C@@H]3C(=O)N(CC)C(=O)[C@@H]3[C@]3(C(=O)OC)CCCCN23)cc1OC	-3%	u	-11%	i	i	1%
Cc1ccc(S(=O)(=O)NC2=C(N3CCN(Cc4ccccc4)CC3)C(=O)c3ccccc3C2=O)cc1	-11%	16µM*	23µM*	i	i	-9%
CCCc1cc(=O)[nH]c(SCCc2ccccc2)n1	10%	-25%	-12%	16µM*	u	0%
O=C(NCCCn1ccnc1)/C(=C/c1ccco1)NC(=O)c1ccco1	u	1%	-2%	u	u	12%
COc1ccc(S(=O)(=O)N2CCC(c3nnc(-c4ccccc4C)o3)CC2)c(OC)c1	x	6.5µM*	8.2µM*	i	i	x
O=C(NCc1cccnc1)c1cccc(S(=O)(=O)NCc2ccccc2)c1	6%	2%	0%	i	i	-1%
